# PubChem BioAssay AID2685 (National Center for Advancing Translational Sciences (NCATS), 2010)
# The campaign covered roughly 320,000 compounds. About 2,100 (0.66%) were called active. Not shown: some 53% with an inconclusive outcome. Calls follow the shape of the dose curve; as a rule, active = well fitted inhibition curve with a large enough effect in the signal ratio, with a control signal flat (not every such curve was filed as active); inconclusive = small, poorly fitted or top-dose-only effect, or effect the other way, or a change in a side signal; inactive = flat fitted curve, though single readings scatter; the % refers to the signal ratio. The sample as a whole holds a higher share of actives than the screen did.
# Test: qHTS Assay for Lipid Storage Modulators in Drosophila S3 Cells;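 as to cell number change: cells counted by Cell Tracker Red CMTPX staining in the red channel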; as to lipid storage change, negative = inhibition: % is scaled to controls: 0 for no effect and ±100 for the full control effect
# Conditions: BODIPY lipid droplet fluorescence, 18-24 h, cells fed with added oleic acid; cell number change: measured here: cell count max response; series mostly up to 46.1 µM; lipid storage change, negative = inhibition: at the top concentration
# In short: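 Laser-scanning cytometry quantifies lipid droplet accumulation (500–530 nm total intensity; droplet/cell object ratio) in oleic acid-fed (400 uM added) Drosophila S3 cells treated with a concentration series. 20 uM Triacsin C defined 100% inhibition.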
# Potency is read from the fitted curve at half-maximal effect.
Structure (SMILES),Potency,cell number change [%],"lipid storage change, negative = inhibition",outcome
COc1ccc(CNC(=O)C2=CC(c3ccc(OC)cc3)=NS(=O)(=O)N2C)cc1,,-7.78,-22.8% (inactive),
C=CCOc1c(CNC2CCCC2)cc(Cl)cc1OC,,36.7,5.16% (inactive),
CCSc1nc(=S)n(CC)c(C)c1C(C)=O,,11,-7.91% (inactive),
CCOc1ccc2nc(NCCNC(=O)CC)c(C#N)cc2c1,,0.214,16.4% (inactive),
CCOc1ccc(N(CC(=O)NCCSCc2ccccc2)S(C)(=O)=O)cc1,,10.5,-19.5% (inactive),
CNC(=S)NNC(=O)Cn1ccc(C)n1,,-2.68,-2.88% (inactive),
CN1C(=S)SC(C)(C)C1(C)NO (stereo not given),1.64 µM (active),0.152,,
O=C(Nc1cccc(NC(=O)c2ccc([N+](=O)[O-])o2)c1)c1ccco1,5.8 µM (active),19.2,,
C=CCn1c(CNC(=O)c2ccccc2F)nnc1SCC(=O)NC(C)c1ccccc1 (stereo not given),,1.35,9.08% (inactive),
Cc1csc(NC(=O)CSc2[nH]c(=O)ncc2C)n1,,,,inactive
CCc1cccc(CC)c1-n1c(SCC(=O)N2CCc3ccccc3C2)nnc1-c1cccnc1,16.4 µM (active),1.33,,
NC(=NCCc1ccccc1)NS(=O)(=O)c1cccs1,,-0.301,-3.21% (inactive),
CNNC(=S)NC1CC2CC1C1C=CCC21 (stereo not given),,17.5,14.9% (inactive),
CN1CCN(c2ccc(CNS(=O)(=O)Cc3ccc(Cl)cc3)cc2)CC1,,-12.5,-7.74% (inactive),
CCCc1ccc2oc(C(=O)N3CCN(CC(=O)NC(C)C)CC3)c(C)c2c1,4.11 µM (active),-11.6,,
COc1ccc(CCNC(=O)COC(=O)c2cnc(C)cn2)cc1OC,,5.11,1.54% (inactive),
Cc1ccccc1OCCC(=O)OCC(=O)Nc1ccc(C(N)=O)cc1,,0.749,3.07% (inactive),
CCCCn1c(-c2cccc(C)c2)nc2cc3[nH]c(=O)c(C(C)C)nc3cc21,,-25.6,-14.5% (inactive),
Cc1sc2nc(COC(=O)c3ccc(N4CCCC4)c([N+](=O)[O-])c3)[nH]c(=O)c2c1C,,5.98,,inactive
CCOc1ncccc1C(=O)NCc1ccccc1Cl,,,,inactive
Cc1ccc(C(=O)NCCn2cc(SCC(=O)Nc3cc(C)on3)c3ccccc32)cc1,,,,inactive
CCOC(=O)C1=C(C)OC(N)=C(C#N)C1c1cccc(C)c1 (stereo not given),,26.4,,inactive
CCN(CC)C(=O)CC(c1ccc(F)cc1)c1ccco1 (stereo not given),,-17.4,2.63% (inactive),

Structure (SMILES),Potency,cell number change [%],"lipid storage change, negative = inhibition",outcome
Cc1ccc(S(=O)(=O)N2CCC(C(=O)Nc3ccccc3N3CCCC3)CC2)cc1,,,10.2% (inactive),
Cc1nc(SCC(=O)N(C)Cc2ccco2)c2c(C)c(C)sc2n1,,-25.2,14.1% (inactive),
COc1ccc(NC(=O)CN(C)C(=O)c2ccc(COc3ccccc3)cc2)cc1,,-6.23,,inactive
CN(C)c1c2ccccc2nc2c(F)c(F)c(F)c(F)c12,,-0.117,,inactive
COC(=O)c1ccc(-c2ccc(/C=N/N3C(=O)C4C5C=CC(CC5)C4C3=O)o2)cc1 (stereo not given),,10.1,-0.618% (inactive),
CN1CCCC(C(=O)C(C#N)c2ccccc2)C1 (stereo not given),29.1 µM (active),-21.6,,
CCOC(=O)C1CCCN(C(=O)c2cc(S(=O)(=O)Nc3ccccc3OC)ccc2C)C1 (stereo not given),,12,7.98% (inactive),
O=S(=O)(c1ccc(-c2ccccc2)cc1)N1CCCCC1,,14.2,-13% (inactive),
COC(=O)CSc1nnc(CNC(=O)c2ccc(S(=O)(=O)N(C)C)cc2)n1C,,,,inactive
CCOc1ccc(N(CC(=O)N2CCCCCC2)S(C)(=O)=O)cc1,,,,inactive
CN(C)CCOc1ccccc1-c1ccccc1,23.1 µM (active),-29.9,,
CN1CCN(c2nc(-c3cccnc3)nc3scc(-c4ccccc4)c23)CC1,,,,inactive
COc1cc(C(c2sc3ncnn3c2O)N2CCN(c3ccccc3F)CC2)cc(OC)c1OC (stereo not given),,14.8,1.93% (inactive),
O=C(Nc1ccc(Cl)c([N+](=O)[O-])c1)c1ccco1,,-24.9,,inactive
O=C1c2ccccc2C(=O)c2c(NCCCN(CCO)CCO)cccc21,,7.53,13.2% [at 9.22 µM] (inactive),
O=C(NCc1ccccc1)c1onc(CSc2nc3ccccc3[nH]2)c1C(=O)NCc1ccccc1,14.6 µM (active),-26.6,,
Cc1ccc(N=Cc2c(O)n(C)c(=O)n(C)c2=O)nc1,,3.34,1.38% (inactive),
COc1ccc(C2(c3ccc(OC)cc3)NC(=O)N(CC(=O)Nc3ccccc3)C2=O)cc1,,10.9,,inactive
COc1ccc(Br)cc1CN1CCCCCCC1,,9.97,4.43% (inactive),
COc1ccc(OC)c(N(CC(=O)NCCSCc2ccco2)S(=O)(=O)c2ccc(OC)c(OC)c2)c1,,-16.6,-30% (inactive),
N#Cc1nc(COc2ccc(Cl)cc2)oc1N1CCCC1,23.1 µM (active),-31,,
CCN1CCN(C(CNS(=O)(=O)c2ccc(Br)cc2)c2cccnc2)CC1 (stereo not given),,-9.83,7.69% (inactive),
Cc1ccc(C(=O)NC(Cc2c[nH]c3ccccc23)C(=O)O)cc1 (stereo not given),16.4 µM (active),8.72,,
